Values joined by “and” are separate entries in the source; they are usually repeats but may differ in a detail not shown here. Equal values may be shown once. Results filed as inconclusive are left out. The source holds several records for some structures; these can differ, active in one and inactive in another. Active and inactive are the calls of the source. How the source made its calls: active means hit-call score of the fitted dose curve at least 0.9, where 1 is the maximum; inconclusive means response in the unintended direction; inactive means score below 0.9.

Here are results for 37 compounds from PubChem BioAssay (EPA / NIEHS).

Retinoic acid receptor RXR-alpha (Homo sapiens), sequence (P19793 whole entry, looked up, the tested form may be a part): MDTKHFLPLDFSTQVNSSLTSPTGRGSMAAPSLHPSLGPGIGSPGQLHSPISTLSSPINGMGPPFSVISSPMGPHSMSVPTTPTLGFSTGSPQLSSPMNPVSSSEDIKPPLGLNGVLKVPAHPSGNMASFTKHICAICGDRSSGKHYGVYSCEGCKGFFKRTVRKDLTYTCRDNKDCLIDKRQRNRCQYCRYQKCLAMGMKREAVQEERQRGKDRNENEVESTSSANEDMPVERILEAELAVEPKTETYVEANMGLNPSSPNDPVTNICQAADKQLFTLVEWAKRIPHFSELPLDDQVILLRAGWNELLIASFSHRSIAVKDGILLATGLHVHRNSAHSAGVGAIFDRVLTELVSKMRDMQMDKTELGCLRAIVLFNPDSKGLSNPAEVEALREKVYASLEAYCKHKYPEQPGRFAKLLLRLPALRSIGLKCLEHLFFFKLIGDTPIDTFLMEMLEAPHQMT

The assay addresses Retinoic acid receptor RXR-alpha (Homo sapiens) (UniProt P19793). The experiment in a line: OT_NURR1_NURR1RXRa_0480: Odyssey Thera (OT) 8-hour HEK293T Protein Complementation Assay for Nurr1/retinoid X receptor (RXR) (AID 2283385). How it is done:
OT_NURR1_NURR1RXRa_0480 is a cell-based assay that uses HEK293T, a human kidney cell line, with measurements taken at 8 hours after chemical dosing in a 384-well plate.OT_NURR1_NURR1RXRa_0480 is one of one assay component(s) measured or calculated from the OT_NURR1_NURR1RXRa_0480 assay. It is designed to make measurements of protein fragment complementation, a form of binding reporter, as detected with fluorescence intensity signals by Protein-fragment Complementation technology.Data from the assay component OT_NURR1_NURR1RXRa_0480 was analyzed into 1 assay endpoint. This assay endpoint, OT_NURR1_NURR1RXRa_0480, was analyzed in the positive analysis fitting direction relative to DMSO as the negative control and baseline of activity. Using a type of binding reporter, measures of receptor for gain-of-signal activity can be used to understand the binding at the pathway-level as they relate to the gene RXRA. Furthermore, this assay endpoint can be referred to as a primary readout, because the performed assay has only produced 1 assay endpoint. To generalize the intended target to other relatable targets, this assay endpoint is annotated to the nuclear receptor intended target family, where the subfamily is non-steroidal.
Protein-fragment complementation assay, or PCA, is a method for the identification and quantification of protein-protein interactions. In the PCA, the proteins of interest ("bait" and "prey") are each covalently linked to fragments of a third protein (e.g. DHFR, which acts as a "reporter"). Interaction between the bait and the prey proteins brings the fragments of the reporter protein in close proximity to allow them to form a functional reporter protein whose activity can be measured.
For `C[C@]12C=CC(=O)C=C1CC[C@H]1[C@@H]3C[C@@H](O)[C@](O)(C(=O)CO)[C@@]3(C)C[C@H](O)[C@@]12F`, the compound was called inactive.

Consider `CC(C)CC(C)O` (stereo not given), for which the result was inactive.

Turning to `c1ccc2cc3ccccc3cc2c1`, the result was inactive.

As for `CCCCCOC(C)=O`, the result was inactive.

`CCCCCCCCCC`: the compound was classed as inactive.

Consider `OC[C@H]1O[C@@](CO)(O[C@H]2O[C@H](CO)[C@@H](O)[C@H](O)[C@H]2O)[C@@H](O)[C@@H]1O`, for which the call was inactive.

Turning to `CC(C)C(=O)Nc1ccc([N+](=O)[O-])c(C(F)(F)F)c1`, the compound was called inactive.

In the case of `C=CN1CCCC1=O`, the outcome was inactive.

Consider `O=C(NO)C1(NS(=O)(=O)c2ccc(Oc3ccc(F)cc3)cc2)CCOCC1`, for which the call was inactive.

Consider `CCCC(CCC)C(=O)O`, for which the compound was classed as inactive and the AC50 was 90.4 µM (active).

For the compound `c1ccc(C(O[C@@H]2CCCN(CCc3ccc4c(c3)OCO4)C2)c2ccccc2)cc1`, the AC50 is 89 µM (active) and the compound was called inactive.

As to `O=S1(=O)CCCO1`, the compound was classed as inactive.

In the case of `CCCc1ccccc1`, the call was inactive.

As for `Nc1ccn([C@@H]2O[C@H](CO)[C@@H](O)[C@@H]2O)c(=O)n1`, the result was inactive.

Regarding `OCc1ccccc1`, the outcome was inactive.

On to `COc1cc2c(c(OC)c1OC)-c1ccc(OC)c(=O)cc1[C@@H](NC(C)=O)CC2`, for which the AC50 is 8.86 µM (active) and the outcome was inactive.

For the compound `NC(=O)N(O)[C@@H]1COc2cc(OCc3ccccc3)ccc21`, the compound was called inactive.

Consider `OC(Cn1cncn1)(Cn1cncn1)c1ccc(F)cc1F`, for which the result was inactive.

Consider `OC(CCl)CCl`, for which the call was inactive.

For `Cc1ncc([C@@H](CCCCCCc2ccc3c(n2)NCCC3)CC(=O)O)cn1`, the compound was classed as inactive.

As to `Cn1cc[nH]c1=S`, the result was inactive.

`Cc1nccn1-c1ccc(Sc2cccc(C3(C(N)=O)CCOCC3)c2)cc1`: the compound was called inactive.

`OC[C@H]1O[C@@H]2O[C@H]3[C@H](O)[C@@H](O)[C@@H](O[C@H]4[C@H](O)[C@@H](O)[C@@H](O[C@H]5[C@H](O)[C@@H](O)[C@@H](O[C@H]6[C@H](O)[C@@H](O)[C@@H](O[C@H]7[C@H](O)[C@@H](O)[C@@H](O[C@H]1[C@H](O)[C@H]2O)O[C@@H]7CO)O[C@@H]6CO)O[C@@H]5CO)O[C@@H]4CO)O[C@@H]3CO`: the compound was called inactive.

In the case of `CCCCN1C(=O)[C@@H]([C@H](O)C2CCCCC2)NC(=O)C12CCN(Cc1ccc(Oc3ccc(C(=O)O)cc3)cc1)CC2`, the compound was classed as inactive.

As for `C[C@@H](Oc1ccc(CNC(=O)c2cccnc2Oc2ccc3c(c2)OCO3)c(F)c1)C(=O)O`, the result was inactive.

Regarding `CC(=O)c1ccccc1`, the compound was classed as inactive.

Regarding `Cc1ccc(S(=O)(=O)NC(=O)NN2CCCCCC2)cc1`, the compound was called inactive.

As to `CCCCCCOC(=O)CC(CC(=O)OCCCCCC)(OC(=O)CCC)C(=O)OCCCCCC`, the call was inactive.

For the compound `O=C(O)c1ccc2c(c1)nc(C(=O)NC1CCN(C3CC3)CC1)n2Cc1cc(-c2ccc(Cl)s2)on1`, the compound was called inactive.

With `CCc1cccc(CC)c1N`, the compound was called inactive.

With `CC1(C)C(=O)N(Cl)C(=O)N1Cl`, the compound was called inactive.

For the compound `COCc1nnc(-c2ccc[n+]([O-])c2)n1-c1c(Cl)c(Cl)cc2[nH]c(=O)c(=O)[nH]c12`, the outcome was inactive.

As to `CCCOc1ccc(S(=O)(=O)N2CCN(CC)CC2)cc1-c1nc2c(CC)n(Cc3ccccn3)nc2c(=O)[nH]1`, the outcome was inactive.

As to `O=S(=O)(O)c1ccc(N=Nc2c(O)ccc3cc(S(=O)(=O)O)ccc23)cc1`, the compound was classed as inactive.

`COc1cc(C(C)C)c2c(c1)S(=O)(=O)N(COc1cc(=O)n3cccc(OCCN4CCCCC4)c3n1)C2=O`: the AC50 was 3.02 µM (active) and 4 µM (active).

Take `CC(C)c1nnc2ccc(-c3ocnc3-c3cc(F)ccc3F)cn12`: the compound was classed as inactive.

Regarding `CCCCCCCCN(C)C`, the compound was classed as inactive.
